IL1B secr inh = inflammasome signaling inhibition, IL-1 beta readout; activity change, % at 57.5 µM; AID 743279; THP-1 LPS/ATP IL-1B secretion, AlphaLISA, 16 h; active compounds read low; 4.7% of 360,000 active; in the data active = activity change below about -50%; inconclusive = mostly about -30% to -49%
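Secreted IL-1B measured by AlphaLISA bead assay after 16 h compound exposure of THP-1 cells; compounds (final up to 57.5 uM) added 1 h before LPS (250 ng/mL) and ATP (1.25 mM) stimulation; lower signal means less secretion.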
HT1080 IDH1KD tx = toxicity to HT-1080 IDH1 knockdown cells (counter line). Potency, µM (series often up to 46.1 µM), for the others: at the top dose activity, negative = toxicity, most hits filed as cytotoxic. 2% of 360,000 active. HT-1080 IDH1 knockdown viability, ATP luminescence, 48 h;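 note: potency is the fitted concentration of half-maximal effect; 0% = DMSO wells and -100% = cell-free medium wells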
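% activity derives from luminescence (CellTiter-Glo), normalised to DMSO and no-cell wells. HT-1080-IDH1KD cells, 750/well, had 48 h compound exposure at 37 °C.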
TDP1 cell CPT = DT40-hTDP1 cell growth loss with CPT. 12% of 420,000 active. chicken DT40 Tdp1-/-;hTDP1 cells + 20 nM CPT, ATP luminescence, 48 h. Potency, µM (highest dose often 46.2 µM), without a hit: top-dose activity change, negative = growth inhibition, most hits filed as inhibitors; note: potency is the fitted concentration of half-maximal effect; nearly all actives have a fitted effect of over 55% in size
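Chicken DT40 Tdp1-/- cells complemented with human TDP1, 400 cells/well, exposed to compounds plus 20 nM camptothecin for at least 48 h at 37 C; viability read as ATP content by CellTiter-Glo luminescence.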
HT1080NT lethal = kills 2HG-producing HT-1080-NT fibrosarcoma cells; 1.6% of 360,000 active; Potency, µM (top dose mostly 46.1 µM), without a hit: top-dose activity, negative = less viability, most hits filed as cytotoxic; HT-1080-NT fibrosarcoma viability, CellTiter-Glo ATP luminescence, 48 h;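 note: NT is the 2HG producing partner of a matched IDH1 knockdown line; potency is the fitted concentration of half-maximal effect; 0% = DMSO-treated cells and -100% = media-only wells without cells; nearly all actives have a fitted effect of over 55% in size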
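HT-1080-NT; 750 cells/well; 5% FBS RPMI; 48 h compound, 37 degrees C; CellTiter-Glo luminescence; curve fitting and curve-class assignment.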
ELG1 repair inh = inhibitors of ELG1-dependent DNA repair in HEK293T cells. AID 504467. 2.3% of 330,000 active. HEK293T ELG1-luciferase reporter, luminescence, 16 h; DNA damage induced by 5-fluorouridine. Potency, µM (series often up to 46.1 µM), for the others: at the top dose activity change, negative = inhibition, hits mostly inhibitors; note: potency is the fitted concentration of half-maximal effect; nearly all actives have a fitted effect of over 55% in size
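Reporter activity after DNA damage by 5-fluorouridine is monitored. Compound-treated cells incubate 16 hr at 37 °C, then ONE-Glo is added for 30 min before luminescence reading.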
TDP1 cell noCPT = qHTS for Inhibitors of human tyrosyl-DNA phosphodiesterase 1 (TDP1): qHTS in cells in absence of CPT; DT40 Tdp1-/- hTDP1 cells, no CPT, ATP luminescence, 48 h; Potency, µM (highest dose often 46.2 µM), for inactives: at the top dose activity change, negative = growth inhibition, most hits filed as inhibitors; 15% of 420,000 active; note: potency is the fitted concentration of half-maximal effect; nearly all actives have a fitted effect of over 55% in size
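DT40 Tdp1-/-;hTDP1 cells, no CPT (DMSO vehicle only), 400 cells/well; compounds pin-transferred; ≥48 hr, 37 °C; CellTiter-Glo 30 min RT dark, luminescence read.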
An asterisk follows results filed as active; [ ] = another dose, or the depositor's remark. Only some compounds are listed: those with a hit (about 19% of all), similar ones and a draw of the others. Unless noted, calls come from the whole dose curve; as a rule, active = well fitted curve in the direction sought with a large enough effect; inconclusive = small, poorly fitted or top-dose-only effect, or another doubt; inactive = no such curve, though single readings can be large; an effect the other way counts as inactive or inconclusive. Unless noted, % is set by controls: 0 for no effect and ±100 for the full control effect.

Results for CC(=O)c1ccc(O)c(CC=C(C)C)c1O ?
IL1B secr inh: -2.0; HT1080 IDH1KD tx: -1.9%; TDP1 cell CPT: -28.1%; HT1080NT lethal: -1.0%; TDP1 cell noCPT: inconclusive

What do the screens show for `Cc1ccc(C(=O)OCN2C(=O)c3ccccc3C2=O)c(O)c1`?
IL1B secr inh: 8.3; HT1080 IDH1KD tx: 9.0%; TDP1 cell CPT: 6.9%; HT1080NT lethal: 2.7%; ELG1 repair inh: 9.9%; TDP1 cell noCPT: 3.5%

How did CCN(CCS(=O)(=O)c1ccc(Br)cc1)Cc1nc2ccccc2c(=O)[nH]1 do in these assays?
IL1B secr inh: -52.0*; HT1080 IDH1KD tx: -6.7%; TDP1 cell CPT: -16.8%; HT1080NT lethal: -7.7%; ELG1 repair inh: inconclusive; TDP1 cell noCPT: inconclusive

Results for CN1CCN(C(=O)C2=C[C@@H](c3ccccc3)C[C@@H](OCCCCO)O2)CC1 ?
IL1B secr inh: 2.9; HT1080 IDH1KD tx: -0.9%; TDP1 cell CPT: 11.8%; HT1080NT lethal: 2.1%; ELG1 repair inh: -9.0%; TDP1 cell noCPT: -10.2%

What do the screens show for `COc1ccc(C2CC(=O)Oc3cc(C)cc(C)c32)cc1` (stereo not drawn)?
IL1B secr inh: 9.9; HT1080 IDH1KD tx: -22.8%; TDP1 cell CPT: inconclusive; HT1080NT lethal: -5.2%; ELG1 repair inh: -10.4%; TDP1 cell noCPT: inconclusive

Results for CCn1c2ccccc2c2cc(NC(=O)COc3cc(C)ccc3C)ccc21 ?
TDP1 cell CPT: inconclusive; TDP1 cell noCPT: 9.2µM*

Results for Cc1cc2nc3c(c(C(F)(F)F)n2n1)CCCC3 ?
IL1B secr inh: 20.8; HT1080 IDH1KD tx: 19.7%; TDP1 cell CPT: 1.0%; HT1080NT lethal: 6.0%; ELG1 repair inh: inconclusive; TDP1 cell noCPT: -1.9%

What do the screens show for `COc1ccccc1N1CCN(C(CNC(=O)C(=O)NCCN(C)C)c2cccnc2)CC1` (stereo not drawn)?
TDP1 cell CPT: -11.3%; TDP1 cell noCPT: -18.9%

What do the screens show for `CCSc1nc(-c2ccccc2)nc(C(Cl)Cl)n1`?
IL1B secr inh: -24.1; HT1080 IDH1KD tx: inconclusive; TDP1 cell CPT: 1.84µM*; HT1080NT lethal: inconclusive; ELG1 repair inh: 18.4µM*; TDP1 cell noCPT: 8.2µM*

How did CCOC(=O)C1=CNS(=O)(=O)NC1CCc1ccccc1 (stereo not drawn) do in these assays?
IL1B secr inh: 9.2; HT1080 IDH1KD tx: -0.3%; TDP1 cell CPT: inconclusive; HT1080NT lethal: -0.7%; ELG1 repair inh: 8.0%; TDP1 cell noCPT: 23.1µM*

Results for Cc1cc(/C=C(\C#N)C(=O)OCC(=O)N(C)c2c(N)n(Cc3ccccc3)c(=O)[nH]c2=O)c(C)n1CC(C)C ?
IL1B secr inh: -19.0; HT1080 IDH1KD tx: -18.8%; TDP1 cell CPT: -14.6%; HT1080NT lethal: -12.5%; TDP1 cell noCPT: inconclusive

Results for COc1ccc(C2/C(=C(/O)c3ccc(Br)cc3)C(=O)C(=O)N2C)cc1OC (stereo not drawn) ?
IL1B secr inh: 7.6; HT1080 IDH1KD tx: -1.6%; TDP1 cell CPT: 5.5%; HT1080NT lethal: 4.0%; ELG1 repair inh: -1.8%; TDP1 cell noCPT: -0.8%

Results for Cc1ccc(NC(=O)c2cccc3c2C(=O)N(C2CCCCC2)C3)cc1 ?
IL1B secr inh: inconclusive; HT1080 IDH1KD tx: inconclusive; TDP1 cell CPT: inconclusive; HT1080NT lethal: inconclusive; ELG1 repair inh: 6.9%; TDP1 cell noCPT: 20.6µM*

How did CC(=O)c1c(C)[nH]c(C(=O)COc2cc(C)cc(C)c2)c1C do in these assays?
IL1B secr inh: -10.1; HT1080 IDH1KD tx: inconclusive; TDP1 cell CPT: inconclusive; HT1080NT lethal: 0.1%; ELG1 repair inh: -15.3%; TDP1 cell noCPT: 16.4µM*

What do the screens show for `CS(=O)(=O)N(Cc1ccccc1)c1ccc(C(=O)Nc2ccc(Cl)cc2)cc1`?
TDP1 cell CPT: inconclusive; TDP1 cell noCPT: 5.8µM*

What do the screens show for `CCn1c(C(=O)NC2CCC(C)CC2)cc2sccc21` (stereo not drawn)?
IL1B secr inh: -3.0; HT1080 IDH1KD tx: 3.0%; TDP1 cell CPT: -20.2%; HT1080NT lethal: -1.7%; ELG1 repair inh: inconclusive; TDP1 cell noCPT: inconclusive

How did O=C(Nc1nc2ccc(S(=O)(=O)N3CCCCC3)cc2s1)c1cccnc1 do in these assays?
IL1B secr inh: 43.9; HT1080 IDH1KD tx: -12.8%; TDP1 cell CPT: -12.6%; HT1080NT lethal: -9.6%; ELG1 repair inh: 9.6%; TDP1 cell noCPT: inconclusive

How did O=C(c1cc(COc2cccc(C(F)(F)F)c2)on1)N1CCc2ccccc2C1 do in these assays?
IL1B secr inh: 0.0; HT1080 IDH1KD tx: -5.3%; TDP1 cell CPT: inconclusive; HT1080NT lethal: -3.9%; TDP1 cell noCPT: -19.4%

Results for CC(C)Nc1ncnc2c1ncn2[C@H]1CN(Cc2ccco2)C[C@@H](CO)O1 ?
IL1B secr inh: 21.3; HT1080 IDH1KD tx: 22.8%; TDP1 cell CPT: -27.3%; HT1080NT lethal: 14.0%; TDP1 cell noCPT: -4.7%

How did COc1ccc(CN(C)CC(=O)N2CCc3ccccc3C2)cc1 do in these assays?
IL1B secr inh: -7.0; HT1080 IDH1KD tx: 7.0%; TDP1 cell CPT: -18.0%; HT1080NT lethal: 4.9%; ELG1 repair inh: 3.8%; TDP1 cell noCPT: inconclusive

Results for O=C1Nc2ccc(S(=O)(=O)N3CCCC3)c3ccc(S(=O)(=O)N4CCCC4)c1c23 ?
IL1B secr inh: -4.3; HT1080 IDH1KD tx: -25.8%; TDP1 cell CPT: 8.2µM*; HT1080NT lethal: -11.8%[9.24 µM]; ELG1 repair inh: inconclusive; TDP1 cell noCPT: inconclusive

What do the screens show for `Cc1cc(C)cc(OC(=O)c2cc(-c3ccc4c(c3)OCCO4)on2)c1`?
TDP1 cell CPT: -4.5%; TDP1 cell noCPT: -9.0%

How did Cc1cc(C)c(OCC(=O)N2CC=C(c3ccccc3)CC2)c(C)c1 do in these assays?
IL1B secr inh: 27.2; HT1080 IDH1KD tx: -1.2%; TDP1 cell CPT: -12.9%; HT1080NT lethal: -4.4%; ELG1 repair inh: 13.6%; TDP1 cell noCPT: 8.3%

How did Cc1ccc(C(C)NC(=S)NCc2ccc(F)cc2)c(C)c1 (stereo not drawn) do in these assays?
IL1B secr inh: -15.7; HT1080 IDH1KD tx: 7.8%; TDP1 cell CPT: 20.6µM*; HT1080NT lethal: -8.5%; ELG1 repair inh: 3.5%; TDP1 cell noCPT: 16.4µM*

What do the screens show for `Clc1ccc(C(c2nnnn2C2CCCC2)N2CCSCC2)cc1` (stereo not drawn)?
IL1B secr inh: -62.5*; HT1080 IDH1KD tx: -23.6%; TDP1 cell CPT: -1.1%; HT1080NT lethal: -9.6%; ELG1 repair inh: inconclusive; TDP1 cell noCPT: -16.9%

How did CCCCN1C(=O)/C(=C2\SC(N3CCCCC3)=NC2=O)c2ccccc21 do in these assays?
IL1B secr inh: -28.2; HT1080 IDH1KD tx: 3.8%; TDP1 cell CPT: 23.1µM*; HT1080NT lethal: 1.7%; ELG1 repair inh: inconclusive; TDP1 cell noCPT: inconclusive

What do the screens show for `CC(NC(=O)C1=CC=CN2CCS(=O)(=O)N=C12)c1ccc(Cl)cc1Cl` (stereo not drawn)?
IL1B secr inh: -9.6; HT1080 IDH1KD tx: -0.8%; TDP1 cell CPT: -25.8%; HT1080NT lethal: -4.2%; ELG1 repair inh: -3.4%; TDP1 cell noCPT: inconclusive

Screens deposited in PubChem by National Center for Advancing Translational Sciences (NCATS).
